From the antibiotic and cytotoxicity screens of Wong et al. (2023)
The whole screen tested about 39,000 compounds, of which about 500 (1.3%) were called active. The list comes from a sample in which actives are over-represented; it also holds similar structures and randomly drawn compounds.

test system: S. aureus RN4220; test: growth inhibition call (relative growth <= 0.2); details: 50 µM

Growth inhibition call, inactive:
C[C@@H]1CN([C@H](C)CO)C(=O)c2cc(C#Cc3ccccc3F)cnc2O[C@H]1CN(C)S(=O)(=O)c1ccccc1, COCCOC(=O)N1C(=O)[C@@]2(c3cc(C#Cc4ccc(OC)cc4)ccc31)[C@H](c1ccc(O)cc1)N1[C@H](c3ccccc3)[C@H](c3ccccc3)OC(=O)[C@H]1[C@@H]2C(N)=O, C[C@H]1CN([C@@H](C)CO)C(=O)CCCn2cc(nn2)CO[C@@H]1CN(C)C(=O)Nc1ccc(C(F)(F)F)cc1, NCc1ccccc1-n1cccn1, O=C(C[C@@H]1CC[C@H]2[C@@H](COC[C@@H](O)CN2S(=O)(=O)c2ccc(Cl)cc2)O1)N1CCc2ccccc2C1, C[C@@H]1CN([C@H](C)CO)C(=O)c2cc(NC(=O)Nc3ccc(C(F)(F)F)cc3)ccc2O[C@@H](C)CCCCO[C@@H]1CN(C)S(=O)(=O)c1cn(C)cn1, O=C(Nc1nc(OCCN2CCCC2=O)cnc1-c1cc(Cl)cc(Cl)c1)c1cc2ccccc2s1, C[C@@H]1CN([C@H](C)CO)C(=O)c2cccc(NC(=O)Nc3ccc(F)cc3)c2O[C@H]1CN(C)C(=O)Nc1ccc(C(F)(F)F)cc1, C[C@H]1CN([C@@H](C)CO)S(=O)(=O)c2ccc(C#Cc3ccc(F)cc3)cc2O[C@@H]1CN(C)C(=O)CN(C)C, CCCCCCC#C[Si](O[C@H](c1ccccc1)c1cn(Cc2cccc(Cl)c2)nn1)(C(C)C)C(C)C, CN(C)CCN1C[C@@H]2CN(C(=O)c3cnc[nH]3)C[C@H]2C1=O, COCC#Cc1ccc2c(c1)O[C@H](CN(C)S(=O)(=O)c1ccc(C)cc1)[C@H](C)CN([C@@H](C)CO)S2(=O)=O, C[C@@H]1O[C@@H](O[C@H]2[C@@H](Oc3cc(O)c4c(c3)O[C@H](c3ccc(O)cc3)CC4=O)O[C@H](CO)[C@@H](O)[C@@H]2O)[C@H](O)[C@H](O)[C@H]1O, NCC[S@@](=O)c1c(-c2ccc(F)cc2)[nH]c2ccccc12, COc1ccc(Nc2ccc(-c3ccncc3)s2)cc1Cl, C[C@H]1CN([C@@H](C)CO)C(=O)c2cccc(NC(=O)NC3CCCCC3)c2O[C@H]1CN(C)C(=O)Nc1ccc(C(F)(F)F)cc1, C[C@@H]1CN([C@H](C)CO)C(=O)c2cccc(NC(=O)c3cnccn3)c2O[C@@H]1CN(C)S(=O)(=O)c1ccc(F)cc1, C[C@@H]1CN([C@@H](C)CO)C(=O)c2cc(NS(=O)(=O)c3ccc(Cl)cc3)ccc2O[C@@H]1CN(C)Cc1ccc(C(=O)Nc2ccccc2N)cc1, C[C@H]1CN([C@@H](C)CO)C(=O)Cc2cc(NS(=O)(=O)c3cccs3)ccc2O[C@@H]1CN(C)C(=O)Nc1cccc2ccccc12, C[C@@H]1CN([C@@H](C)CO)C(=O)c2cc(NC(=O)Nc3ccc4c(c3)OCO4)ccc2O[C@@H](C)CCCCO[C@@H]1CN(C)C(=O)C1CCCCC1, C[C@H](CO)N1C[C@H](C)[C@H](CN(C)S(=O)(=O)c2cn(C)cn2)Oc2ncc(-c3cc4ccccc4o3)cc2C1=O, COc1ccc(S(=O)(=O)Nc2ccc3c(c2)CC(=O)N([C@H](C)CO)C[C@@H](C)[C@H](CN(C)S(=O)(=O)c2ccc(F)cc2)O3)cc1, CC(C)NC(=O)Nc1ccc2c(c1)C(=O)N([C@H](C)CO)C[C@@H](C)[C@@H](CN(C)Cc1ccc(Cl)c(Cl)c1)OCCCC[C@H](C)O2, O=C(C[C@H]1CC[C@H]2[C@@H](COC[C@H](O)CN2C(=O)Nc2ccc(C(F)(F)F)cc2)O1)NCc1ccncn1, Cc1nnc(SCC2=C(C(=O)O)N3C(=O)[C@@H](N)[C@H]3SC2)s1, C[C@H]1CN([C@@H](C)CO)C(=O)Cc2cc(NS(=O)(=O)c3cn(C)cn3)ccc2O[C@H]1CN(C)C(=O)NC1CCCCC1, COc1cccc(S(=O)(=O)N2C[C@@H](O)COC[C@@H]3O[C@@H](CC(=O)N4CCN(c5ccccc5)CC4)CC[C@H]32)c1, Cc1ccc(S(=O)(=O)N(C)C[C@@H]2OCCCC[C@@H](C)Oc3ccc(NS(C)(=O)=O)cc3C(=O)N([C@H](C)CO)C[C@@H]2C)cc1, COc1ccc2c3c(n(c2c1)C)[C@H](CO)N(Cc1cc(cc(c1)OC)OC)C[C@]13CN(C1)C(=O)NC(C)C, COCC#Cc1ccc2c(c1)O[C@@H](CN(C)C(=O)c1ccccc1)[C@@H](C)CN([C@@H](C)CO)S2(=O)=O, CO[C@@H]1CN(C)C(=O)c2cc(NS(=O)(=O)c3ccccc3C)ccc2OC[C@@H](C)N(S(C)(=O)=O)C[C@H]1C, C[C@H]1CN([C@@H](C)CO)C(=O)CCCn2nncc2CO[C@@H]1CN(C)S(=O)(=O)c1ccc(Oc2ccccc2)cc1, C[C@H]1CN([C@@H](C)CO)C(=O)c2cccc(NC(=O)Nc3ccc(C(F)(F)F)cc3)c2O[C@@H]1CN(C)C(=O)Nc1ccc(F)cc1, C=CCOC(=O)[C@H]1[C@@H]2C(=O)O[C@@H](c3ccccc3)[C@@H](c3ccccc3)N2[C@@H](c2ccc(OCCOC(=O)[C@H]3C[C@H]4C(=O)N[C@@H](CC(C)C)C(=O)N4[C@H]3c3cccc(OCCO)c3)cc2)[C@]12C(=O)Nc1ccc(I)cc12, COc1ccc(S(=O)(=O)N(C)C[C@H]2Oc3ccc(NC(=O)C4CC4)cc3C(=O)N([C@@H](C)CO)C[C@@H]2C)cc1, CCOc1cc(OCC)cc(C(=O)N[C@@H](Cc2ccc(-n3cc(CCC(=O)NO)nn3)cc2)C(=O)OC)c1, COCC#Cc1ccc([C@H]2[C@H]3CN(C(=O)c4ccncc4)CC(=O)N3[C@H]2CO)cc1, c1coc(CNc2nc[n+]3c4c2ncn4CC3)c1

Growth inhibition call, active:
CCCCCCCCCC(=O)N[C@H]1[C@H](Oc2c3cc4cc2Oc2ccc(cc2Cl)[C@@H](O[C@@H]2O[C@H](CO)[C@@H](O)[C@H](O)[C@H]2NC(C)=O)[C@@H]2NC(=O)[C@H](NC(=O)[C@@H]4NC(=O)[C@H]4NC(=O)[C@@H](Cc5ccc(c(Cl)c5)O3)NC(=O)[C@@H](N)c3ccc(O)c(c3)Oc3cc(O)cc4c3)c3ccc(O)c(c3)-c3c(O[C@H]4O[C@H](CO)[C@@H](O)[C@H](O)[C@@H]4O)cc(O)cc3[C@H](C(=O)O)NC2=O)O[C@H](CO)[C@@H](O)[C@@H]1O, CO/N=C(\C(=O)N[C@@H]1C(=O)N2C(C(=O)O)=C(C)CS[C@H]12)c1csc(N)n1, CON=C1CN(c2nc3c(cc2F)c(=O)c(C(=O)O)cn3C2CC2)CC1CN.CS(=O)(=O)O (stereo not given), O=C(C[C@H]1CC[C@@H]2[C@H](COC[C@@H](O)CN2C(=O)Nc2cccc(Cl)c2)O1)NCc1ccccc1F, CCCC1CC(C(=O)NC(C(C)Cl)C2OC(SC)C(O)C(O)C2O)N(C)C1.Cl (stereo not given), CO[C@H](CN(C)C(=O)C1CCOCC1)[C@H](C)CN(C(=O)Nc1ccc(C(F)(F)F)cc1)[C@H](C)CO, O=C(C[C@@H]1CC[C@@H]2[C@H](COC[C@@H](O)CN2C(=O)Nc2ccc(C(F)(F)F)cc2)O1)NCCc1ccncc1
